Calls of active or inactive are those of the source. How the source made its calls: active means hit-call score of the fitted dose curve at least 0.9, where 1 is the maximum; inactive means score below 0.9.
Legend:
[1] = BSK_hDFCGF_SRB: Viability Assessment in the BioMAP Diversity Plus: hDFCGF Assay (AID 2283061); settings: primary human foreskin fibroblasts;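 further: cells exposed to compound for 24 h before the read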
Outline: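 Viability was read as total protein: after 10% TCA fixation, wells were stained with 0.1% sulforhodamine B and read at 560 nm. Primary human foreskin fibroblasts were dosed for 24 h, with bidirectional fitting versus DMSO.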

[2] = read-out: TIMP metallopeptidase inhibitor 1 (TIMP1), TIMP1 (gene 7076); experiment: BSK_hDFCGF_TIMP1: BioMAP Diversity Plus: hDFCGF Assay for TIMP metallopeptidase inhibitor 1 (TIMP1) Biomarker Activity (AID 2283062); settings: primary human foreskin fibroblasts; actives raise or lower the signal
Outline: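 TIMP-1 measured by ELISA 24 h after chemical dosing of primary human skin fibroblasts, with gain or loss fitted relative to DMSO. Parallel SRB staining (560 nm) monitored overt cytotoxicity.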

[3] = read-out: Monokine induced gamma interferon (MIG), CXCL9 (gene 4283); experiment: BSK_hDFCGF_MIG: BioMAP Diversity Plus: hDFCGF Assay for Monokine induced gamma interferon (MIG) Biomarker Activity (AID 2283063); settings: primary human foreskin fibroblasts; actives raise or lower the signal
Outline: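 Human primary foreskin fibroblasts in the hDFCGF system, exposed to test chemical for 24 h; MIG measured by ELISA. Bidirectional curve fitting against DMSO negative control as activity baseline.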

[4] = read-out: Matrix Metallopeptidase 1 (MMP1), MMP1 (gene 4312); experiment: BSK_hDFCGF_MMP1: BioMAP Diversity Plus: hDFCGF Assay for Matrix Metallopeptidase 1 (MMP1) Biomarker Activity (AID 2283064); settings: primary human foreskin fibroblasts; actives raise or lower the signal
Outline: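 MMP1 levels quantified by ELISA 24 h after dosing human dermal fibroblast cultures, with parallel SRB total-protein staining for overt cytotoxicity. Data fitted in both directions against DMSO baseline.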

[5] = read-out: Vascular cell adhesion molecule 1 (VCAM1), VCAM1 (gene 7412); experiment: BSK_hDFCGF_VCAM1: BioMAP Diversity Plus: hDFCGF Assay for Vascular cell adhesion molecule 1 (VCAM1) Biomarker Activity (AID 2283065); settings: primary human foreskin fibroblasts; actives raise or lower the signal;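 on AC50: VCAM-1 protein level quantified by ELISA after 24 h chemical exposure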
Outline: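 ELISA readout of VCAM-1 on human dermal fibroblast primary cultures, 24 h after chemical exposure. Gain or loss of signal fitted in both directions against DMSO baseline.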

[6] = read-out: Plasminogen activator inhibitor-1 (PAI1), SERPINE1 (gene 5054); experiment: BSK_hDFCGF_PAI1: BioMAP Diversity Plus: hDFCGF Assay for Plasminogen activator inhibitor-1 (PAI1) Biomarker Activity (AID 2283066); settings: primary human foreskin fibroblasts; actives raise or lower the signal
Outline: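 Human skin fibroblast cultures receive chemical for 24 h before PAI-1 is measured by ELISA; signal changes are fitted bidirectionally against DMSO-treated wells.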

[7] = read-out: Intercellular Adhesion Molecule 1 (ICAM1), ICAM1 (gene 3383); experiment: BSK_KF3CT_ICAM1: BioMAP Diversity Plus: KF3CT Assay for Intercellular Adhesion Molecule 1 (ICAM1) Biomarker Activity (AID 2283067); settings: primary human keratinocytes with fibroblasts; actives raise or lower the signal
Outline: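 Cell-surface ICAM-1 was measured by ELISA 24 h after dosing primary human skin keratinocytes co-cultured with fibroblasts. Parallel SRB staining tracked overt cytotoxicity. Gain or loss of signal was fitted relative to DMSO.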

[8] = read-out: Interferon-gamma inducible Protein 10 (IP10), CXCL10 (gene 3627); experiment: BSK_KF3CT_IP10: BioMAP Diversity Plus: KF3CT Assay for Interferon-gamma inducible Protein 10 (IP10) Biomarker Activity (AID 2283068); settings: primary human keratinocytes with fibroblasts; actives raise or lower the signal
Outline: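 Signal is secreted/surface IP-10 by ELISA in a human primary skin co-culture of keratinocytes and foreskin fibroblasts, taken 24 h post-dosing; DMSO served as negative control.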

[9] = BSK_KF3CT_SRB: Viability Assessment in the BioMAP Diversity Plus: KF3CT Assay (AID 2283069); settings: primary human keratinocytes with fibroblasts;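 further: total protein by sulforhodamine B staining as a cytotoxicity measure; read 24 h after compound addition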
Outline: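 Cytotoxicity was gauged by SRB staining (0.1% SRB, 10% TCA fixation, 560 nm) of parallel cultures at 24 h. The cells were primary human skin keratinocytes co-cultured with fibroblasts, and activity was fitted in both directions against DMSO.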

[10] = read-out: Interleukin-1 alpha (IL1a), IL1A (gene 3552); experiment: BSK_KF3CT_IL1a: BioMAP Diversity Plus: KF3CT Assay for Interleukin-1 alpha (IL1a) Biomarker Activity (AID 2283070); settings: primary human keratinocytes with fibroblasts; actives raise or lower the signal
Outline: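 IL-1a was detected by ELISA 24 h after chemical treatment of a co-culture of human skin keratinocytes and foreskin fibroblasts. Gain or loss of signal was fitted against the DMSO baseline.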

[11] = read-out: Transforming growth factor beta 1 (TGFb1), TGFB1 (gene 7040); experiment: BSK_KF3CT_TGFb1: BioMAP Diversity Plus: KF3CT Assay for Transforming growth factor beta 1 (TGFb1) Biomarker Activity (AID 2283072); settings: primary human keratinocytes with fibroblasts; actives raise or lower the signal
Outline: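 TGF-b1 ELISA on a 24 h dosed co-culture of human keratinocytes and foreskin fibroblasts; cytotoxicity tracked in parallel cultures by SRB staining.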

[12] = read-out: C-C motif chemokine 2 (Homo sapiens) (UniProt P13500); experiment: BSK_KF3CT_MCP1: BioMAP Diversity Plus: KF3CT Assay for Monocyte Chemoattractant Protein 1 (MCP1/CCL2) Biomarker Activity (AID 2283073); settings: primary human keratinocytes with fibroblasts; actives raise or lower the signal
Outline: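 ELISA read-out of MCP-1, 24 h post-dose, in primary human skin keratinocytes co-cultured with fibroblasts. Parallel SRB staining monitors cytotoxicity; changes fitted both directions relative to DMSO.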

[13] = read-out: urokinase plasminogen activator (uPA), PLAU (gene 5328); experiment: BSK_KF3CT_uPA: BioMAP Diversity Plus: KF3CT Assay for urokinase plasminogen activator (uPA) Biomarker Activity (AID 2283075); settings: primary human keratinocytes with fibroblasts; actives raise or lower the signal
Outline: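 ELISA read-out of uPA 24 h after dosing human skin keratinocytes co-cultured with foreskin fibroblasts. Signal change fitted both ways relative to DMSO; sulforhodamine B on parallel cultures marks overt cytotoxicity.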

CD40, CD40 (gene 958) = experiment: BSK_LPS_CD40: BioMAP Diversity Plus: LPS Assay for CD40 Biomarker Activity (AID 2283076); settings: primary human HUVEC with PBMC; actives raise or lower the signal
Outline: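 In the LPS system of human endothelial cells with peripheral blood mononuclear cells, CD40 levels were read by ELISA 24 h post-treatment. Signal changes in either direction were fitted against the DMSO baseline, with parallel SRB protein staining.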

[14] = read-out: E-selectin (Homo sapiens) (UniProt P16581); experiment: BSK_LPS_Eselectin: BioMAP Diversity Plus: LPS Assay for Eselectin Biomarker Activity (AID 2283077); settings: primary human HUVEC with PBMC; actives raise or lower the signal
Outline: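 E-selectin ELISA on LPS-stimulated endothelial cell/PBMC co-cultures, read 24 h post-treatment; gains and losses fitted against DMSO. Parallel SRB staining (0.1% SRB after 10% TCA fixation, 560 nm) flags overt cytotoxicity.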

[15] = read-out: Interleukin-8 (IL8), CXCL8 (gene 3576); experiment: BSK_LPS_IL8: BioMAP Diversity Plus: LPS Assay for Interleukin-8 (IL8) Biomarker Activity (AID 2283078); settings: primary human HUVEC with PBMC; actives raise or lower the signal
Outline: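 ELISA read-out of IL-8 after 24 h chemical treatment of LPS-activated endothelial/PBMC human primary co-cultures. Changes either up or down relative to DMSO; overt cytotoxicity checked by sulforhodamine B staining in parallel wells.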

[16] = read-out: Interleukin-1 alpha (IL1a), IL1A (gene 3552); experiment: BSK_LPS_IL1a: BioMAP Diversity Plus: LPS Assay for Interleukin-1 alpha (IL1a) Biomarker Activity (AID 2283080); settings: primary human HUVEC with PBMC; actives raise or lower the signal
Outline: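 Readout is IL-1a level by ELISA, 24 h post-dose, fitted as gain or loss relative to DMSO. System: LPS-activated human primary co-culture of vascular endothelium and peripheral blood mononuclear cells, with parallel SRB total-protein cytotoxicity.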

[17] = BSK_LPS_SRB: Viability Assessment in the BioMAP Diversity Plus: LPS Assay (AID 2283079); settings: primary human HUVEC with PBMC;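 further: total protein by sulforhodamine B absorbance as a cytotoxicity measure; measured one day after compound addition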
Outline: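 SRB viability endpoint: cells fixed with 10% TCA, stained with 0.1% SRB, read at 560 nm, 24 h post-dose. HUVEC/PBMC co-culture; signal change in either direction scored relative to DMSO.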

[18] = read-out: TIMP metallopeptidase inhibitor 2 (TIMP2), TIMP2 (gene 7077); experiment: BSK_KF3CT_TIMP2: BioMAP Diversity Plus: KF3CT Assay for TIMP metallopeptidase inhibitor 2 (TIMP2) Biomarker Activity (AID 2283071); settings: primary human keratinocytes with fibroblasts; actives raise or lower the signal
Outline: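 Measurements come from ELISA detection of TIMP-2 at 24 hours in a dosed human keratinocyte and foreskin fibroblast co-culture. DMSO serves as negative control and baseline.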

[19] = read-out: Matrix Metallopeptidase 9 (MMP9), MMP9 (gene 4318); experiment: BSK_KF3CT_MMP9: BioMAP Diversity Plus: KF3CT Assay for Matrix Metallopeptidase 9 (MMP9) Biomarker Activity (AID 2283074); settings: primary human keratinocytes with fibroblasts; actives raise or lower the signal
Outline: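 MMP-9 quantified by ELISA after 24 h chemical treatment of primary human skin keratinocyte/fibroblast co-cultures; gain or loss fitted against DMSO, with parallel SRB staining (0.1% SRB, 560 nm) for overt cytotoxicity.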

Measured: AC50

E-selectin (Homo sapiens), sequence (P16581 whole entry, looked up): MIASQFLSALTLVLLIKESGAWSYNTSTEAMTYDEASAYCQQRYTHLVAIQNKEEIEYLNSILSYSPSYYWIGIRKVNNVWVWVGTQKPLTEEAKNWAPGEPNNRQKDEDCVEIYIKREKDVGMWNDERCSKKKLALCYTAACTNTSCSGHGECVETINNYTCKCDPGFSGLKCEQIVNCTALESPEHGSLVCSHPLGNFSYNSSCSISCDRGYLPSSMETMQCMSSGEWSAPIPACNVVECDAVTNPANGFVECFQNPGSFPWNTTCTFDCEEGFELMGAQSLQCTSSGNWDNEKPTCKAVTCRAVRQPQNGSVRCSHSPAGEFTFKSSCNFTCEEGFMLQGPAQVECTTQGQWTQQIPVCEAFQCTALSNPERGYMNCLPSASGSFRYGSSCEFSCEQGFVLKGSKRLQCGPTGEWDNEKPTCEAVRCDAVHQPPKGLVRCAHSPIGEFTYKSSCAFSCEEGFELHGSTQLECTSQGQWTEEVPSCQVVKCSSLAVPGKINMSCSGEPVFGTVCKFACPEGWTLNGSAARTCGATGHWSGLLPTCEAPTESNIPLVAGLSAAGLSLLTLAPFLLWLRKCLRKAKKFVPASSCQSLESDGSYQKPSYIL

CCN(CC)N=O
not listed: [17] | [18] | [19]
inactive: all other assays above

CCC(C)c1ccc(O)cc1 (stereo not drawn)
not listed: [18] | [19]
inactive: all other assays above

CC(O)CCO (stereo not drawn)
not listed: [2] | [19]
inactive: all other assays above

CN(C)[C@@H]1C(=O)C(C(N)=O)=C(O)[C@@]2(O)C(=O)C3=C(O)c4c(O)cccc4[C@@](C)(O)[C@H]3C[C@@H]12
not listed: [2] | [17] | [18]
inactive: all other assays above

C[N+](C)(C)CC1CO1 (stereo not drawn)
not listed: [2] | [19]
inactive: all other assays above

N#CC(Br)Br
not listed: [2] | [17] | [19]
inactive: all other assays above

OCCCBr
not listed: [2] | [17] | [19]
inactive: all other assays above

Cn1cc(-c2ccccc2)c(=O)c(-c2cccc(C(F)(F)F)c2)c1
not listed: [2] | [17] | [18]
inactive: all other assays above

N#CC(Br)(Br)C(N)=O
not listed: [2] | [17] | [18]
inactive: all other assays above

ClC1=C(Cl)[C@]2(Cl)[C@H]3[C@H]([C@@H]4C=C[C@H]3C4)[C@@]1(Cl)C2(Cl)Cl
active: [1] 10.3 µM | [3] 16.4 µM | [4] 29.9 µM | [5] 10.1 µM | [6] 10.7 µM | [7] 15.5 µM | [8] 14.5 µM | [9] 30.6 µM | [11] 22.4 µM | [12] 22.3 µM | [13] 28.7 µM | CD40, CD40 (gene 958) 32.1 µM | [14] 33.5 µM | [15] 33.8 µM | [16] 28.9 µM

CCOC(=O)[C@]1(c2ccccc2)Oc2ccccc2[C@@H]1N
active: [1] 26.9 µM | [5] 36.6 µM | [6] 33.6 µM | CD40, CD40 (gene 958) 32.9 µM | [15] 36.1 µM
not listed: [2] | [3] | [17] | [18] | [19]
inactive: all other assays above

CCCCOC(=O)c1ccccc1C(=O)OCc1ccccc1
active: [5] 20 µM
not listed: [2] | [17] | [18] | [19]
inactive: all other assays above

CC(C)COC(=O)c1ccccc1C(=O)OCC(C)C
active: [5] 20 µM
not listed: [2] | [18] | [19]
inactive: all other assays above

Oc1ccccc1Cl
not listed: [2] | [18]
inactive: all other assays above

Cc1cccc(N)c1N
active: [7] 9.01 µM | CD40, CD40 (gene 958) 7.51 µM | [15] 20 µM
not listed: [2] | [17] | [18] | [19]
inactive: all other assays above

From PubChem BioAssay (EPA / NIEHS)
